Data taken from PubChem BioAssay (Tox21).
Records with an inconclusive call do not appear. Calls of active or inactive are those of the source. Calls follow the shape of the full dose curve.

experiment: qHTS assay to identify small molecule agonists of the NFkB signaling pathway - cell viability counter screen (AID 1159515); settings: NFkB-bla ME-180 viability, CellTiter-Glo luminescence, 5 h; series mostly up to 61 µM; activity, negative = cytotoxic: at the top concentration; also: nearly all actives have a fitted effect of over 55% in size
Excerpt: National Center for Advancing Translational Sciences [NCATS]
NIH Chemical Genomics Center [NCGC]
U.S. Environmental Protection Agency [EPA]
National Institutes of Environmental Health Sciences [NIEHS]
National Toxicology Program [NTP]
U.S. Food and Drug Administration [FDA]
Transcription factors and their stimulated target gene expression play pivotal roles across many cellular processes including responses to environmental stimuli. Proper regulation of associated pathways is critical to maintain cell health and function. Constitutive activation of transcription factor pathways has been implicated in tumors as it may block cellular functions such as apoptosis and lead to invasion and metastasis. One important transcription factor that stimulates gene expression in response to cytokines, UV radiation, and other stimuli is nuclear factor-kappa B (NFkB). To measure activation of the NFkB pathway, the CellSensor NFkB-bla ME-180 cell line (Life Technologies, Carlsbad, CA) that stably expresses beta-lactamase reporter gene under the regulation of a NF-kB response element was used. This assay allows measurement of the NFkB pathway activity induced by compounds in a ME-180 cell line. This system quantitates NF-kB activity using a FRET-based assay system where beta-lactamase expression disrupts FRET, allowing for fluorescent measurement of activity. This cell line has been used to screen the Tox21 10K compound library and to identify compounds that induce the NFkB pathway activity. The cytotoxicity of the Tox21 compound library against the NFkB-bla ME-180 cell line was tested in parallel by measuring cell viability using the CellTiter-Glo assay in the same wells.
Tox21 Assay Protocol Summary:
NFkB-bla ME-180 cells were dispensed at 2,000 cells/6 uL of assay medium per well into black wall/clear-bottom 1536-well plates using a Multidrop Combi (ThermoFisher Scientific, Waltham, MA) dispenser. After the assay plates were incubated at 37 C and 5% CO2 for an overnight, 23 nL of compounds dissolved in DMSO, positive controls or DMSO only was transferred to the assay plate by a Pintool station (Kalypsys, San Diego, CA). The assay plates were incubated at 37 C and 5% CO2 for 5 hr. One uL of LiveBLAzer B/G FRET substrate (Life Technologies) was added using a Flying Reagent Dispenser (Aurora Discovery, San Diego, CA) and the plates were incubated at room temperature for 1.5 hr. Fluorescence intensity (405 nm excitation, 460 nm and 530 nm emissions) was measured using an Envision plate reader (PerkinElmer, Shelton, CT). For cytotoxicity, 3 ul/well of CellTiter-Glo reagent was added into the assay plates using an FRD. After 30 min incubation at room temperature, the luminescence intensity was measured using a ViewLux plate reader (PerkinElmer).
% is scaled to controls: 0 for no effect and ±100 for the full control effect.

SMILES	activity, negative = cytotoxic
CCCC(C)CC (stereo not given)	0.505% (inactive)
COC(OC)C(C)c1ccccc1 (stereo not given)	9.41% (inactive)
CC(=O)OC(C(=O)c1ccccc1)c1ccccc1 (stereo not given)	-1.33% [at 78.8 µM] (inactive)
COC(=O)CCC(=O)O	-1.67% (inactive)
OC(CCN1CCCCC1)(c1ccccc1)c1ccccc1	-9.28% (inactive)
CCCCCCCCCCCCCCCCI	-5.26% [at 28.5 µM] (inactive)
CCOC(=O)CCc1ccccc1	4.47% (inactive)
NCCc1ccn[nH]1	4.06% (inactive)
CCC(C)(CCC(C)C)C(=O)[O-].CCC(C)(CCC(C)C)C(=O)[O-].[Zn+2] (stereo not given)	-5.45% (inactive)
CCCCCC1Nc2cc(C(F)(F)F)c(S(N)(=O)=O)cc2S(=O)(=O)N1 (stereo not given)	-4.68% (inactive)
O=P(O)(O)OCC(O)CO (stereo not given)	7.08% (inactive)
C=CCOC(=O)c1ccc(C(=O)OCC=C)c(C(=O)OCC=C)c1	-9.27% (inactive)
CCC1COC(=O)O1 (stereo not given)	12.9% (inactive)
O=C(/C=C/c1ccccc1)NCCO	-9.01% (inactive)
Cc1ncc([N+](=O)[O-])n1CC(O)CCl (stereo not given)	-27.5% (inactive)
CCCOC(=O)CCCCC(=O)OCCC	6.88% (inactive)
CCOC(=O)CCCCCCCCC(=O)OCC	0.573% (inactive)
CC(C)COC(=O)/C=C/c1ccccc1	2.86% (inactive)
Cc1ccc2c(c1)c1c3n2CCNC3CCC1 (stereo not given)	-9.34% (inactive)
CCc1nccnc1C	3.23% (inactive)

SMILES	activity, negative = cytotoxic
CCCCCCCC[Si](OCC)(OCC)OCC	8.3% (inactive)
Nc1ccc(S(=O)(=O)Nc2ccccn2)cc1	10.5% (inactive)
CN[C@@H]1[C@@H](O)[C@@H](O[C@@H]2[C@H](O)[C@H](O[C@H]3OC(CN)=CC[C@H]3N)[C@@H](N)C[C@H]2N)OCC1(C)O (stereo not given in full)	1.1% (inactive)
O=C(O)/C=C/c1ccccc1	-0.0061% (inactive)
CCCCCCCCCCCCCCCCCCN(C)C	-13.2% (inactive)
CC(C)CCO	8.05% (inactive)
NC(Cc1c[nH]c2ccccc12)C(=O)O (stereo not given)	-8.83% (inactive)
O=C(COCCOCCOCC(=O)Nc1c(I)cc(I)c(C(=O)O)c1I)Nc1c(I)cc(I)c(C(=O)O)c1I	2.12% (inactive)
O=C(O)C(=O)Nc1cccc(-c2nn[nH]n2)c1	9.47% (inactive)
Cc1cccc(NC(=S)N(C)C)c1	-2.38% (inactive)
COc1cccc2sc(N)nc12	-1.61% [at 78.8 µM] (inactive)
COc1cc2c(Nc3ccc(Br)cc3F)ncnc2cc1OCC1CCN(C)CC1	10.7% (inactive)
CC(C)(c1ccc(Oc2ccc3c(c2)C(=O)OC3=O)cc1)c1ccc(Oc2ccc3c(c2)C(=O)OC3=O)cc1	3.92% (inactive)
CCNC(=O)NCCCOc1cccc(CN2CCCCC2)c1	-8.73% (inactive)
FC(F)(F)/C(=N\OCC1OCCO1)c1ccc(Cl)cc1	4% (inactive)
CC1=CC[C@H](CC=O)C1(C)C	-5.33% (inactive)
CCOC(=O)OCC/C(SC(=O)OCC)=C(\C)N(C=O)Cc1cnc(C)nc1N	-0.106% (inactive)
CCOC(=O)CC(CC(=O)OCC)(OC(C)=O)C(=O)OCC	6.34% (inactive)
CCC(C)N (stereo not given)	11.5% (inactive)
CCNC(=O)/C=C/c1cccc(Br)c1	-6.49% (inactive)
